Assay outcomes deposited in PubChem BioAssay by National Center for Advancing Translational Sciences (NCATS).
An excerpt weighted towards active compounds, which were near 1.7% of everything screened.
Apoferritin bind – qHTS Assay for Identification of Novel General Anesthetics. Potency, µM (series often up to 77.5 µM), for the others: at the highest dose activity change, negative = displacement, usual class: inhibitors. 0.074% of 350,000 active. AID 485281, 2010. apoferritin/1-aminoanthracene competitive binding, fluorescence; further: on the % scale 0 is the no-effect control and ±100 the full control effect; nearly all actives have a fitted effect of over 20% in size
Target sequence (P02791 2-175 limits assumed): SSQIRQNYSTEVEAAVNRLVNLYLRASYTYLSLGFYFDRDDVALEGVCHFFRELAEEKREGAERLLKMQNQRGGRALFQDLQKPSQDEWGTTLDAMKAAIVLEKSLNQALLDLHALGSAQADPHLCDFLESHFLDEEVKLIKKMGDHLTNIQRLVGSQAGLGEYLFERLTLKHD
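10 uM apoferritin + 50% sat. 1-AMA, PBS; cpd 10 min RT; Ex380/Em535 endpoint; normalized to free probe vs complex; 4-param Hill fit; propofol titration as pos. ctrl.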
Glioma ERSR ind – qHTS for Inducers of the Endoplasmic Reticulum Stress Response (ERSR) in Human Glioma: qHTS; Potency, µM, inactives show top-dose activation, usual class: activators; U87-MG GRP78 promoter luciferase reporter, 16 h; 0.02% of 420,000 active; AID 602332, 2012; further: series mostly up to about 76 µM; % of control where 0% means no effect; nearly all actives have a fitted effect of over 35% in size
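Stably transfected U87-MG glioma cells carrying a GRP78-based luciferase sensor; 16 h compound incubation. Luminescence end-point read 10 min after Bright-Glo addition at room temperature.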
ALOX12 inh – Primary qHTS assay for inhibitors of human arachidonate 12S-lipoxygenase (ALOX12): Round 2. 1.1% of 580,000 active. purified 12hLO, xylenol orange hydroperoxide absorbance. Potency, µM (top dose mostly 108 µM), for the others: at the top dose activity change, negative = inhibition, actives largely listed as inhibitors. AID 1671190, 2021. Polyunsaturated fatty acid lipoxygenase ALOX12 (Homo sapiens), P18054; further: on the % scale 0 is the no-effect control and ±100 the full control effect
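Purified human 12hLO at 150 nM in 25 mM Hepes, 0.01% Triton X-100, pH 7.0, preincubated 15 min at room temperature with compound. Reaction started with 40 uM arachidonic acid, 30 min at room temperature. Hydroperoxide measured by Fe-xylenol orange, 573/405 nm absorbance ratio.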
TrxR1 substrate – qHTS Assay for Substrates of Mammalian Selenoprotein Thioredoxin Reductase 1 (TrxR1): qHTS. Thioredoxin reductase 1, cytoplasmic (Rattus norvegicus), O89049. purified TrxR1 substrate turnover, NADPH consumption readout. Potency, µM (titrated, usually from 114 µM), inactives show at the highest dose activity change, negative = substrate turnover. 0.01% of 390,000 active. AID 588456, 2011; further: on the % scale 0 is the no-effect control and ±100 the full control effect; nearly all actives have a fitted effect of over 50% in size
Target sequence (O89049 whole entry, looked up): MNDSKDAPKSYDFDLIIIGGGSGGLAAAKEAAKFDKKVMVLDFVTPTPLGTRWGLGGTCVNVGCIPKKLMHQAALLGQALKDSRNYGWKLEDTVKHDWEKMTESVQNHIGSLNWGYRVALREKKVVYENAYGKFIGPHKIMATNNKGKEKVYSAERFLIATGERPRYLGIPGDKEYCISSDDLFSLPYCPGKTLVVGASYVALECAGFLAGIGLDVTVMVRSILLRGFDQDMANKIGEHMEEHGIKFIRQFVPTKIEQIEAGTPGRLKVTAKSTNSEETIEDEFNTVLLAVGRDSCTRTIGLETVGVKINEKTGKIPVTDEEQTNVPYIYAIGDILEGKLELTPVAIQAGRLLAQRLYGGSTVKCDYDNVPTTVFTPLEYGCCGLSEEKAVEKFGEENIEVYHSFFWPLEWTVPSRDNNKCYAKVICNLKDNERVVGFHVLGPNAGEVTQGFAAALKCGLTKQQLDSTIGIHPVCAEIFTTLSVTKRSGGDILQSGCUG
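Rat TrxR1, dispensed at 90 nM, was prereduced with 400 uM NADPH (final) for 5 min at ~22 deg C, then incubated with compound 15 min before 400 uM selenite. A first-read NADPH fluorescence drop versus no-compound background flagged substrates.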
IDH1 R132H inh – qHTS for Inhibitors of mutant isocitrate dehydrogenase 1 (IDH1): qHTS; Potency, µM (titrated, usually from 76.6 µM), for inactives: top-dose activity change, negative = inhibition, usual class: inhibitors; 0.093% of 390,000 active; AID 602179, 2012; IDH1-R132H enzyme, NADPH consumption, diaphorase/resazurin fluorescence; Isocitrate dehydrogenase [NADP] cytoplasmic (Homo sapiens), O75874; further: on the % scale 0 is the no-effect control and ±100 the full control effect; nearly all actives have a fitted effect of over 65% in size
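IDH1-R132H (0.5 ug/mL dispensed) in pH 7.5 Tris buffer was preincubated 30 min with compound, then given a substrate mix of 0.016 mM NADPH and 2 mM alpha-KG for 80 min at room temperature; remaining NADPH was read by diaphorase/resazurin fluorescence.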
TrxR1 inh – qHTS Assay for Inhibitors of Mammalian Selenoprotein Thioredoxin Reductase 1 (TrxR1): qHTS. Potency, µM (titrated, usually from 114 µM), for the others: at the highest dose activity change, negative = inhibition, usual class: inhibitors. Thioredoxin reductase 1, cytoplasmic (Rattus norvegicus), O89049. 1% of 390,000 active. recombinant rTrxR1, NADPH fluorescence consumption, selenite substrate. AID 588453, 2011; further: on the % scale 0 is the no-effect control and ±100 the full control effect; nearly all actives have a fitted effect of over 65% in size
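Rat TrxR1 (90 nM in the dispensed reagent) was pre-reduced with 400 uM NADPH for 5 min at room temperature, then incubated with compound for 15 min. After 400 uM selenite was added, NADPH fluorescence (Ex 340/Em 450 nm) was followed for 8 min.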
Numbers without * were called inactive; ? = inconclusive; / = no result given; ! = not active in a repeat; [ ] = remark or other dose. The call rests on the fitted dose curve; in most records, active means well fitted curve in the direction sought with a large enough effect; inconclusive means small, poorly fitted or top-dose-only effect, or another doubt; inactive means no such curve, though single readings can be large; an effect the other way counts as inactive or inconclusive. Potency means the concentration at half of the fitted maximal effect.

SMILES	Apoferritin bind	Glioma ERSR ind	ALOX12 inh	TrxR1 substrate	IDH1 R132H inh	TrxR1 inh
COc1ccc(-c2nc3n(n2)C(=O)CC(c2ccco2)S3)cc1 (centres undefined)	-3%	2%	/	3%	2%	14µM*
CC(=O)c1c(N2CCN(c3ccccn3)CC2)nc(=S)n(-c2ccccc2)c1C	-6%	-3%	?	-2%	2%	3%
O=C(NC12CC3CC(CC(C3)C1)C2)c1cccc(F)c1	/	/	5%	/	/	/
CSc1ccc(/C=N/Nc2ccc(Cl)c(Cl)c2)cc1	/	/	2µM*	/	/	/
Cc1cc(C)c(S(=O)(=O)/N=C2/C=C(Sc3ncn[nH]3)C(=O)c3ccccc32)cc1C	-15%	-16%	?	14µM*	16%	?
Cc1ccc(NC(=O)CCCN2C(=O)/C(=C/C=C/c3ccccc3)SC2=S)cc1	5%	1%	-15%	-16%	6%	?
Nc1nc(/C(=C/CC(=O)O)C(=O)NC2C(=O)N3C(C(=O)O)=CCSC23)cs1 (centres undefined)	3%	-4%	/	/	/	/
Cc1ccc(Sc2c(C)nn(C(=O)COc3ccccc3Br)c2C)cc1	6.3µM*	0%	-28%	14%	0%	41%
Cc1ccc(-c2cc(C(=O)N3CC(C)CC(C)C3)c3ccccc3n2)o1 (centres undefined)	124%	1%	35µM*	180%[57.1 µM]	4%	?
O=S(=O)(c1ccc(Cl)cc1)c1nc(-c2ccccc2F)oc1NCc1ccccc1	108%	-4%	-1%	43%	-5%	92%
O=C(NCc1ccco1)c1cccnc1-c1nc2ccccc2s1	-22%	-3%	?	-14%	-3%	?
CC(=O)c1c(C)c(C)c2n1CCn1c(C)ccc1-2	2%	0%	?	1%	0%	25µM*
Cc1ccc(Cl)cc1-n1c(=O)c2sc3ccccc3c2n(CC(=O)NC2CCCCC2)c1=O	-3%	-3%	-19%	19%	-6%	30%
COC(=O)c1sc(N2C(=O)C(O)=C(C(=O)c3ccc(C)o3)C2c2ccc(OC)c(OC)c2)nc1C (centres undefined)	-17%	-3%	/	-10%	7%	-16%
CC(=O)c1ccc(C2CC34CNS(=O)(=O)C3CC2O4)cc1 (centres undefined)	-1%	-3%	/	-2%	/	28µM*
COCCCNC(=O)CN1CC2CC(C1)[C@H]1CCCC(=O)N1C2 (some centres undefined)	/	/	15%	/	/	/
COc1cc2oc(=O)c(CC(=O)N3CCCCC3)c(C)c2cc1OC	92%	-5%	-28%	782%	17%	16µM*
CCOCCCNC(=S)Nc1ccc(Br)cc1Cl	-7%	2%	9%	0%	0%	?
Oc1ccc(Nc2nc(-c3ccccc3O)nc3ccccc23)cc1	-3%	-13%	28µM*!	0%	9%	14%
Cc1c(NC(=O)Nc2c(Cl)cccc2Cl)c(=O)n(-c2ccccc2)n1C	3%	-3%	0%	8%	1%	18%
COc1ccc2[nH]c3c(c2c1)CCNC31CCN(S(=O)(=O)c2c(C)noc2C)CC1	/	/	19%	/	/	/
Cc1nc2cc(NC(C)C(=O)Nc3ccc(C(F)(F)F)cc3)ccc2o1 (centres undefined)	/	/	0%	/	/	/
Cc1noc(C)c1C(=O)N1CCC2(CCCN(C(c3ccccc3)c3ccccc3)C2)CC1	/	28µM*	12%[57.4 µM]	/	/	/
O=C(Nc1cc(S(=O)(=O)N2CCOCC2)ccc1N1CCCC1)c1ccc(Cl)cc1	/	-2%	25µM*	-14%	0%	-24%
O=C(Nc1sc2c(c1C(=O)O)CCCC2)c1ccc(F)cc1	-9%	2%	?	0%	20%	12%
SMILES	Apoferritin bind	Glioma ERSR ind	ALOX12 inh	TrxR1 substrate	IDH1 R132H inh	TrxR1 inh
CC(=O)Nc1ccc(CN2CCC3(CC(c4cccc(C(F)(F)F)c4)=NO3)C2)cc1 (centres undefined)	/	/	-1%[6.33 µM]	/	/	/
O=S(=O)(c1ccccc1)N1CC(c2noc(C3CCCN3CC3CC3)n2)C1 (centres undefined)	/	/	2%	/	/	/
Cn1c(COc2ccc(C(C)(C)C)cc2)n[nH]c1=S	/	/	35µM*	/	/	/
CC(=O)Nc1ccc(NC(=S)NC(=O)c2ccc(C(C)(C)C)cc2)cc1	/	7%	/	/	/	/
O=C(Nc1ccc(Cl)cc1)C(Cl)C(=O)c1ccccc1 (centres undefined)	-11%	-5%	?	-6%	0%	1%
NNCCc1ccccc1	-16%	?	5.4µM*!	3%[57.1 µM]	-14%	-6%[57.1 µM]
CC(=O)Nc1ccc(-c2csc(Nc3ccc(O)c(C(=O)O)c3)n2)cc1	/	/	40µM*	/	/	/
COCc1ncc(C)n1CC1CCN(C(=O)C2(c3ccc(OC)cc3)CC2)CC1	/	/	58%	/	/	/
CCCCC1=CC2=C(c3ccco3)C(=O)C(C)(OC(=O)c3ccc(OC)cc3)C(=O)C2=CN1CC(C)C (centres undefined)	-2%	-3%	?	4%	7%	45µM*
CC(C)Cn1nc(C(=O)N2CCC(n3c(=O)[nH]c4ccccc43)CC2)c2ccccc2c1=O	/	/	-24%	/	/	/
CCC1(c2ccccc2)NC(=S)N(c2cccc(C)c2C)N1 (centres undefined)	-3%	3%	25µM*	5%[57.1 µM]	0%	-8%[57.1 µM]
Cc1cc(C)c2[nH]c(=O)c(C(c3nnnn3CC3CCCO3)N3CCCC(C)C3)cc2c1 (centres undefined)	-8%	-3%	?	-4%	1%	?
S=C(NCCCc1ccccc1)Nc1ccc(Br)cc1Cl	/	/	45µM*	/	/	/
COc1ccc(N2CCN(CCC(=O)c3ccc4ccccc4c3)CC2)cc1	-7%	-13%	0%	5%	0%	1.8µM*
CCOC(=O)CCCC(=O)N1CCN(/[N+]([O-])=N/Oc2ccc([N+](=O)[O-])cc2[N+](=O)[O-])CC1	/	-12%	/	-6%	/	16µM*
COc1ccccc1CCC(=O)N1CC2CC(C1)[C@H]1CCCC(=O)N1C2 (some centres undefined)	/	/	2%	/	/	/
COc1c(-c2ccc(O)c(O)c2)oc2cc(O)cc(O)c2c1=O	-7%	?	7.1µM*	1%	-7%	?
CN(Cc1ccccc1)C(=O)C[C@@H]1O[C@H](CNC(=O)c2ccno2)[C@@H](O)[C@H]1O	/	/	28µM*	/	/	/
CC(C)(C)c1ccc(C(=O)NCC(c2cccs2)S(=O)(=O)c2ccccc2)cc1 (centres undefined)	-1%	-3%	0%	0%[57.1 µM]	-1%	15%[57.1 µM]
O=C(CCl)N=c1sccn1Cc1ccccc1Cl	-15%	-15%	-16%	3%	8%	25µM*
COc1ccc(CN[C@H](C)c2onc(C)c2C(=O)O)cc1	/	/	28µM*	/	/	/
COc1ccc2nc(/C(C#N)=C\c3ccco3)[nH]c2c1	/	/	40µM*	/	/	/
